Results filed as inconclusive are left out. Where a call stands in place of a potency, no number is given. A number with no mark means an inactive call. Active and inactive are the calls of the source. Unless noted, the call rests on the fitted dose curve; in most records, active means well fitted cell-killing curve with a large enough effect in the repeat runs; inconclusive means weak or mixed curves, or effect the other way; inactive means no such curve, though single readings can be large or run the other way.
Target: Peroxisome proliferator-activated receptor delta (Homo sapiens) (UniProt Q03181)
Sequence (Q03181 whole entry, looked up): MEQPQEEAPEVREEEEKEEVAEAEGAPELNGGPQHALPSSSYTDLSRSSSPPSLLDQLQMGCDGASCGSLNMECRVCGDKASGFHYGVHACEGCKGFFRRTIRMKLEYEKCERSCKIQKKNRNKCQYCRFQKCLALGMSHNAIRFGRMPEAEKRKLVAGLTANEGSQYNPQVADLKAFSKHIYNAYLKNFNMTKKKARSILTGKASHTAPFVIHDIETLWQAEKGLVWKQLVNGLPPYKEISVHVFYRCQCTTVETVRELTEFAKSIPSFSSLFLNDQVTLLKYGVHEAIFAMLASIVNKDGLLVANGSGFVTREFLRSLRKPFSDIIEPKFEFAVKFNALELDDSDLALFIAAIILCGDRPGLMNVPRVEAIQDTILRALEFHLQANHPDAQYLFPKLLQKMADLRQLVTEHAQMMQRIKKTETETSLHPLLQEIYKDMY
Experiment: qHTS assay to identify small molecule antagonists of the peroxisome proliferator-activated receptor delta (PPARd) signaling pathway (AID 743215; active means well fitted inhibition curve with a large enough effect in the signal ratio in the repeat runs, not every such curve was filed as active; the % refers to the signal ratio;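 further: cells stimulated with agonist L165041 at 300 nM final during compound exposure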)
Conditions: HEK293H PPARd-UAS-bla, beta-lactamase FRET ratio, antagonist, 17 h; series mostly up to 62 µM; ratio activity, negative = inhibition: at the top concentration
Outline: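 PPARd-bla HEK293H cells (UAS-bla reporter) preincubated 5 h, then given compound plus 300 nM final L165041 agonist for 17 h at 37 C. Beta-lactamase activity read by LiveBLAzer B/G FRET substrate fluorescence after 2 h at room temperature.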

SMILES	outcome	ratio activity, negative = inhibition
CC1COc2ccccc2N1C(=O)C(Cl)Cl (stereo unspecified)	inactive	–
CC1(C)O[C@@H]2C[C@H]3[C@@H]4C[C@H](F)C5=CC(=O)CC[C@]5(C)[C@H]4[C@@H](O)C[C@]3(C)[C@]2(C(=O)CO)O1	–	15.5%
Oc1c(Cl)cc(Cl)c(Cl)c1Cl	inactive	–
C=C1CC[C@H](O)CC1=C/C=C1\CCC[C@]2(C)[C@@H]([C@H](C)/C=C/[C@H](C)C(C)C)CC[C@@H]12	–	2.42%
S=c1nc[nH]c2nc[nH]c12	–	-8.26%
CC1=C(/C=C/C(C)=C/C=C/C(C)=C/CO)C(C)(C)CCC1	–	-17.6% [at 80.4 µM]
CC1=C(CC(=O)O)c2cc(F)ccc2/C1=C\c1ccc(S(C)=O)cc1 (stereo unspecified)	–	1.33%
O=C(O)c1cc(-c2ccccc2)nc2ccccc12	–	7.63%
CN(C)c1cccc(O)c1	inactive	–
CCCCCCCCCC(=O)O	–	4.01%

Target: Bile acid receptor (Homo sapiens) (UniProt Q96RI1)
Sequence (Q96RI1 whole entry, looked up): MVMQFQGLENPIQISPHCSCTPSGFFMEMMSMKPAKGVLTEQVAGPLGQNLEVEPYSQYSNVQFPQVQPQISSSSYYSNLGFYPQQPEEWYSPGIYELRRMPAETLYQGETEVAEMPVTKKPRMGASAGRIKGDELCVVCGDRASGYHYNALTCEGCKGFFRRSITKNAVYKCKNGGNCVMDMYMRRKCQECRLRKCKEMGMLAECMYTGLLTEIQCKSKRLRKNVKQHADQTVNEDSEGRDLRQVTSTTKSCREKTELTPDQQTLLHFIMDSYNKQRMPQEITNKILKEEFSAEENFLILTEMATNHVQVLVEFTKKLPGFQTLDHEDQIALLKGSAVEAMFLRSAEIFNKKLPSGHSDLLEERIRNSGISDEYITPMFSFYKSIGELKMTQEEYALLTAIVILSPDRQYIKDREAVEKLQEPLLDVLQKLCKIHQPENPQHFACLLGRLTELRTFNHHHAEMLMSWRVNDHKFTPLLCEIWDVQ
Experiment: qHTS assay to identify small molecule antagonists of the farnesoid-X-receptor (FXR) signaling pathway (AID 743217; active means well fitted inhibition curve with a large enough effect in the signal ratio in the repeat runs, not every such curve was filed as active; the % refers to the signal ratio)
Conditions: HEK293T FXR-UAS-bla, beta-lactamase ratio, CDCA-stimulated, 16 h; series mostly up to 62.6 µM; activity change, negative = inhibition: at the top concentration
Outline: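 FXR-UAS-bla HEK 293T cells (beta-lactamase reporter) given compound plus chenodeoxycholic acid (50 uM final), 16 h at 37C. LiveBLAzer B/G FRET substrate added for 2 h at room temperature; fluorescence read.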

SMILES	outcome	activity change, negative = inhibition
NCCc1ccc(O)c(O)c1	inactive	–
CC1(C)CC(N=C=O)CC(C)(CN=C=O)C1 (stereo unspecified)	–	-3.62% [at 81.1 µM]
Oc1ccc2ccccc2c1N=Nc1ccccc1	–	-5.4%
O=C(O)c1cc(-c2ccccc2)nc2ccccc12	–	-6.4%
Cc1cc(Cc2ccc(N)c(C)c2)ccc1N	inactive	–
OCC#CCO	inactive	–
Cc1cc(NS(=O)(=O)c2ccc(N)cc2)no1	–	4.53%
CCCCCCC(C)(C)S	inactive	–
CN(CCOc1ccc(CC2SC(=O)NC2=O)cc1)c1ccccn1 (stereo unspecified)	–	0.742%
CC(C)NCC(O)COc1cccc2ccccc12 (stereo unspecified)	inactive	–

Tested on: not listed separately
Experiment: qHTS assay to identify small molecule agonists of the farnesoid-X-receptor (FXR) signaling pathway - cell viability counter screen (AID 743218); further: nearly all actives have a fitted effect of over 45% in size
Conditions: FXR-bla HEK293T viability, CellTiter-Glo luminescence, 16 h; series mostly up to 62.6 µM; viability change, negative = cytotoxic: at the top concentration
Outline: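 FXR-UAS-bla HEK 293T cells exposed to compounds for 16 h at 37C. Cytotoxicity read in the same wells by CellTiter-Glo luminescence after 30 min at room temperature, following the beta-lactamase FRET read.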

SMILES	Potency	viability change, negative = cytotoxic
CC1COc2ccccc2N1C(=O)C(Cl)Cl (stereo unspecified)	inactive	–
NCCc1ccc(O)c(O)c1	inactive	–
CC1(C)CC(N=C=O)CC(C)(CN=C=O)C1 (stereo unspecified)	inactive	–
COCC(C)O (stereo unspecified)	inactive	–
CC1(C)O[C@@H]2C[C@H]3[C@@H]4C[C@H](F)C5=CC(=O)CC[C@]5(C)[C@H]4[C@@H](O)C[C@]3(C)[C@]2(C(=O)CO)O1	inactive	–
S=c1nc[nH]c2nc[nH]c12	–	-15.3%
Oc1ccc2ccccc2c1N=Nc1ccccc1	inactive	–
COC(=O)c1ccc(C(=O)OC)cc1	–	10.4%
NC(=O)NNc1ccccc1	inactive	–
CC1=C(/C=C/C(C)=C/C=C/C(C)=C/CO)C(C)(C)CCC1	–	3.51% [at 81.1 µM]
CC1Cc2ccccc2N1NC(=O)c1ccc(Cl)c(S(N)(=O)=O)c1 (stereo unspecified)	inactive	–
CN(C)c1ccc(C(=N)c2ccc(N(C)C)cc2)cc1	inactive	–
CC1=C(CC(=O)O)c2cc(F)ccc2/C1=C\c1ccc(S(C)=O)cc1 (stereo unspecified)	inactive	–
OC[C@@H](O)[C@@H](O)[C@H](O)[C@@H](O)CO	inactive	–
O=C(O)c1cc(-c2ccccc2)nc2ccccc12	–	-0.0934%
Cc1cc(Cc2ccc(N)c(C)c2)ccc1N	–	9.09%
Nc1c(S(=O)(=O)O)cc(Br)c2c1C(=O)c1ccccc1C2=O	–	14.7%

SMILES	Potency	viability change, negative = cytotoxic
C[C@@H](O)[C@H]1C(=O)N2C(C(=O)O)=C(S[C@@H]3CN[C@H](C(=O)N(C)C)C3)[C@H](C)[C@H]12	inactive	–
Oc1ccc2ccccc2c1	–	1.78%
OCC#CCO	–	3.84%
C=C(C)C(=O)OCCCCCC	inactive	–
Cc1cc(NS(=O)(=O)c2ccc(N)cc2)no1	inactive	–
CN(C)c1cccc(O)c1	inactive	–
CS(=O)(=O)Nc1ccc([N+](=O)[O-])cc1Oc1ccccc1	–	3.59%
CC(C)n1c(/C=C/[C@@H](O)C[C@@H](O)CC(=O)O)c(-c2ccc(F)cc2)c2ccccc21	–	-15.8%
COC(=O)Nc1nc2ccc(Sc3ccccc3)cc2[nH]1	–	-9.85%
CCCCCCC(C)(C)S	inactive	–
CC(=O)CCc1ccccc1	inactive	–
CCCCCCCCCC(=O)O	–	8.65% [at 81.1 µM]
CC(=O)Nc1ccc(C(=O)O)cc1	–	3.87%
OC[C@@H](O)[C@H](O)[C@H](O)[C@@H](O)CO	inactive	–
CN(CCOc1ccc(CC2SC(=O)NC2=O)cc1)c1ccccn1 (stereo unspecified)	–	-12.5%
CC(C)NCC(O)COc1cccc2ccccc12 (stereo unspecified)	–	11% [at 81.1 µM]

Target: Bile acid receptor (Homo sapiens) (UniProt Q96RI1)
Experiment: qHTS assay to identify small molecule agonists of the farnesoid-X-receptor (FXR) signaling pathway (AID 743220; active means well fitted activation curve with a large enough effect in the signal ratio in the repeat runs, not every such curve was filed as active; the % refers to the signal ratio)
Conditions: HEK293T FXR-UAS-bla, beta-lactamase FRET ratio, 16 h; series mostly up to 62.6 µM; activation: at the top concentration
Outline: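 Beta-lactamase reporter under UAS control in GeneBLAzer FXR HEK 293T cells (5000/well) measured with LiveBLAzer FRET substrate after 2 h at room temperature. Compound exposure lasted 16 h at 37C.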

SMILES	outcome	activation [%]
NCCc1ccc(O)c(O)c1	inactive	–
CC1(C)CC(N=C=O)CC(C)(CN=C=O)C1 (stereo unspecified)	inactive	–
Oc1c(Cl)cc(Cl)c(Cl)c1Cl	inactive	–
C=C1CC[C@H](O)CC1=C/C=C1\CCC[C@]2(C)[C@@H]([C@H](C)/C=C/[C@H](C)C(C)C)CC[C@@H]12	–	-1.75
Oc1ccc2ccccc2c1N=Nc1ccccc1	inactive	–
O=C(O)c1cc(-c2ccccc2)nc2ccccc12	inactive	–
Cc1cc(Cc2ccc(N)c(C)c2)ccc1N	inactive	–
OCC#CCO	inactive	–
Cc1cc(NS(=O)(=O)c2ccc(N)cc2)no1	inactive	–
CCCCCCC(C)(C)S	inactive	–
CN(CCOc1ccc(CC2SC(=O)NC2=O)cc1)c1ccccn1 (stereo unspecified)	–	-5.81
CC(C)NCC(O)COc1cccc2ccccc12 (stereo unspecified)	inactive	–

Tested on: not listed separately
Experiment: qHTS assay to identify small molecule antagonists of the farnesoid-X-receptor (FXR) signaling pathway - cell viability counter screen (AID 743221; active means well fitted cell-killing curve with a large enough effect in the repeat runs, not every such curve was filed as active; further: nearly all actives have a fitted effect of over 50% in size)
Conditions: FXR-bla HEK293T viability, CellTiter-Glo luminescence, 16 h; series mostly up to 62.6 µM; activity change, negative = cytotoxicity: at the top concentration
Outline: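 FXR-UAS-bla HEK 293T cells were treated with test compounds plus chenodeoxycholic acid (50 uM final) for 16 h at 37 C. Cell viability in the same wells was then read as CellTiter-Glo luminescence after 30 min at room temperature.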

SMILES	Potency	activity change, negative = cytotoxicity
CC1COc2ccccc2N1C(=O)C(Cl)Cl (stereo unspecified)	inactive	–
O=C1N=C(O)CN1/N=C/c1ccc(-c2ccc([N+](=O)[O-])cc2)o1	–	14.7%
CC1(C)CC(N=C=O)CC(C)(CN=C=O)C1 (stereo unspecified)	inactive	–
CC1Cc2ccccc2N1NC(=O)c1ccc(Cl)c(S(N)(=O)=O)c1 (stereo unspecified)	inactive	–
CN(C)c1ccc(C(=N)c2ccc(N(C)C)cc2)cc1	inactive	–
CC1=C(CC(=O)O)c2cc(F)ccc2/C1=C\c1ccc(S(C)=O)cc1 (stereo unspecified)	inactive	–
OC[C@@H](O)[C@@H](O)[C@H](O)[C@@H](O)CO	inactive	–
O=C(O)c1cc(-c2ccccc2)nc2ccccc12	–	6.85%
Nc1c(S(=O)(=O)O)cc(Br)c2c1C(=O)c1ccccc1C2=O	inactive	–
C[C@@H](O)[C@H]1C(=O)N2C(C(=O)O)=C(S[C@@H]3CN[C@H](C(=O)N(C)C)C3)[C@H](C)[C@H]12	inactive	–
Oc1ccc2ccccc2c1	inactive	–
OCC#CCO	inactive	–
C=C(C)C(=O)OCCCCCC	inactive	–
Cc1cc(NS(=O)(=O)c2ccc(N)cc2)no1	inactive	–
COC(=O)Nc1nc2ccc(Sc3ccccc3)cc2[nH]1	–	-3.9%
CCCCCCC(C)(C)S	inactive	–
CC(=O)CCc1ccccc1	inactive	–
CCCCCCCCCC(=O)O	inactive	–
CC(=O)Nc1ccc(C(=O)O)cc1	inactive	–
OC[C@@H](O)[C@H](O)[C@H](O)[C@@H](O)CO	inactive	–
CC(C)NCC(O)COc1cccc2ccccc12 (stereo unspecified)	–	6.76% [at 81.1 µM]
